Data: the supplement of paper PMC4022240
± gives the standard deviation.

How the values were obtained:
Assay in all cases: peptide microarray binding signal (635 nm), min-max normalized on array (fraction of array maximum); higher = stronger binding
Settings in all cases: peptide region: H3 11-23
[1] = biological target: T1, HaloTag-ATRX ADD domain (163-292)
T1 chain: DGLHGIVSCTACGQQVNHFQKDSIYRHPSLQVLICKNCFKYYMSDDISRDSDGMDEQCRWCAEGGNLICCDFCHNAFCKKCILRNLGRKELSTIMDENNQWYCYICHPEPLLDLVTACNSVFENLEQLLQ
Summary of the method: (§1)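 An Axon GenePix 4000B scanned the arrays at 635 nm for signal and at 532 nm to catch misprints. Those arrays held histone 13-mer peptide–cellulose conjugates printed in triplicate on nitrocellulose with a Cy3 tracer, blocked overnight at 4°C and probed for 1 h at 4°C with biotin-labelled HaloTag reader fusions (10 nM to 1 μM) plus streptavidin-Alexa Fluor 647 or with rabbit histone antibodies (1:10,000 to 1:2,000) plus anti-rabbit Alexa 647. Each binding signal is a triplicate-spot mean intensity, scaled min-max within its library.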

[2] = biological target: HaloTag-ING2 PHD (mouse Ing2 200-280)
Summary of the method: as §1

[3] = biological target: anti-H3K4me3 antibody ab8580
Summary of the method: as §1

[4] = biological target: anti-H3K9me3 antibody ab8898
Summary of the method: as §1

[5] = peptide modifications: H3R17cit H3K18me1, binder concentration: 1:2,000 dilution
[6] = peptide modifications: H3R17cit H3K18me1, binder concentration: 1:10,000 dilution
[7] = peptide modifications: H3R17cit H3K18me2, binder concentration: 1:2,000 dilution
[8] = peptide modifications: H3R17cit H3K18me2, binder concentration: 1:10,000 dilution
[9] = peptide modifications: H3R17cit H3K18me3, binder concentration: 1:2,000 dilution
[10] = peptide modifications: H3R17cit H3K18me3, binder concentration: 1:10,000 dilution
[11] = peptide modifications: H3R17cit, binder concentration: 1:2,000 dilution
[12] = peptide modifications: H3R17cit, binder concentration: 1:10,000 dilution
[13] = peptide modifications: H3R17me1, binder concentration: 1:2,000 dilution
[14] = peptide modifications: H3R17me1, binder concentration: 1:10,000 dilution
[15] = peptide modifications: H3R17me1 H3K18ac, binder concentration: 1:2,000 dilution
[16] = peptide modifications: H3R17me1 H3K18ac, binder concentration: 1:10,000 dilution
[17] = peptide modifications: H3R17me1 H3K18me1, binder concentration: 1:2,000 dilution
[18] = peptide modifications: H3R17me1 H3K18me1, binder concentration: 1:10,000 dilution
[19] = peptide modifications: H3R17me1 H3K18me2, binder concentration: 1:2,000 dilution
[20] = peptide modifications: H3R17me1 H3K18me2, binder concentration: 1:10,000 dilution
[21] = peptide modifications: H3R17me1 H3K18me3, binder concentration: 1:2,000 dilution
[22] = peptide modifications: H3R17me1 H3K18me3, binder concentration: 1:10,000 dilution
[23] = peptide modifications: H3R17me2a H3K18ac, binder concentration: 1:2,000 dilution
[24] = peptide modifications: H3R17me2a H3K18ac, binder concentration: 1:10,000 dilution

B1: H3 11-23 T G G K A P Rcit Kme Q L A T K (peptide)
chain: TGGKAPRKQLATK
peptide microarray binding signal ([1]; peptide modifications: H3R17cit H3K18me1, binder concentration: 50 nM): 0.00524 ± 6.5e-05 | peptide microarray binding signal ([1]; peptide modifications: H3R17cit H3K18me1, binder concentration: 500 nM): 0.009239 ± 4.5e-05 | peptide microarray binding signal ([2]; peptide modifications: H3R17cit H3K18me1, binder concentration: 10 nM): 0.00382 ± 0.00016 | peptide microarray binding signal ([2]; peptide modifications: H3R17cit H3K18me1, binder concentration: 100 nM): 0.014 ± 0.0031 | peptide microarray binding signal [3, 5]: 0.00383 ± 0.00052 | peptide microarray binding signal [3, 6]: 0.0028 ± 0.00018 | peptide microarray binding signal [4, 5]: 0.000846 ± 5.8e-05 | peptide microarray binding signal [4, 6]: 0.000807

B2: H3 11-23 T G G K A P Rcit Kme2 Q L A T K (peptide)
chain: TGGKAPRKQLATK
peptide microarray binding signal ([1]; peptide modifications: H3R17cit H3K18me2, binder concentration: 50 nM): 0.00542 ± 6.7e-05 | peptide microarray binding signal ([1]; peptide modifications: H3R17cit H3K18me2, binder concentration: 500 nM): 0.0117 ± 0.00022 | peptide microarray binding signal ([2]; peptide modifications: H3R17cit H3K18me2, binder concentration: 10 nM): 0.00806 ± 0.00083 | peptide microarray binding signal ([2]; peptide modifications: H3R17cit H3K18me2, binder concentration: 100 nM): 0.0217 ± 0.0032 | peptide microarray binding signal [3, 7]: 0.0091 ± 0.0018 | peptide microarray binding signal [3, 8]: 0.00548 ± 0.00043 | peptide microarray binding signal [4, 7]: 0.000921 ± 7.2e-05 | peptide microarray binding signal [4, 8]: 0.000865 ± 2.4e-05

B3: H3 11-23 T G G K A P Rcit Kme3 Q L A T K (peptide)
chain: TGGKAPRKQLATK
peptide microarray binding signal ([1]; peptide modifications: H3R17cit H3K18me3, binder concentration: 50 nM): 0.00592 ± 0.00019 | peptide microarray binding signal ([1]; peptide modifications: H3R17cit H3K18me3, binder concentration: 500 nM): 0.012 ± 0.00018 | peptide microarray binding signal ([2]; peptide modifications: H3R17cit H3K18me3, binder concentration: 10 nM): 0.0112 ± 0.0014 | peptide microarray binding signal ([2]; peptide modifications: H3R17cit H3K18me3, binder concentration: 100 nM): 0.0317 ± 0.0063 | peptide microarray binding signal [3, 9]: 0.728 ± 0.052 | peptide microarray binding signal [3, 10]: 0.45 ± 0.036 | peptide microarray binding signal [4, 9]: 0.0249 ± 0.0032 | peptide microarray binding signal [4, 10]: 0.0125 ± 0.0016

B4: H3 11-23 T G G K A P Rcit K Q L A T K (peptide)
chain: TGGKAPRKQLATK
peptide microarray binding signal ([1]; peptide modifications: H3R17cit, binder concentration: 50 nM): 0.00364 ± 6.7e-05 | peptide microarray binding signal ([1]; peptide modifications: H3R17cit, binder concentration: 500 nM): 0.0192 ± 0.00046 | peptide microarray binding signal ([2]; peptide modifications: H3R17cit, binder concentration: 10 nM): 0.00794 ± 0.00039 | peptide microarray binding signal ([2]; peptide modifications: H3R17cit, binder concentration: 100 nM): 0.0168 ± 0.0043 | peptide microarray binding signal [3, 11]: 0.000302 ± 4.1e-05 | peptide microarray binding signal [3, 12]: 0.00148 ± 0.00015 | peptide microarray binding signal [4, 11]: 0.00122 ± 4.2e-05 | peptide microarray binding signal [4, 12]: 0.0015 ± 6.7e-05

B5: H3 11-23 T G G K A P Rme K Q L A T K (peptide)
chain: TGGKAPRKQLATK
peptide microarray binding signal ([1]; peptide modifications: H3R17me1, binder concentration: 50 nM): 0.0101 ± 0.00079 | peptide microarray binding signal ([1]; peptide modifications: H3R17me1, binder concentration: 500 nM): 0.0274 ± 0.0035 | peptide microarray binding signal ([2]; peptide modifications: H3R17me1, binder concentration: 10 nM): 0.00877 ± 0.0015 | peptide microarray binding signal ([2]; peptide modifications: H3R17me1, binder concentration: 100 nM): 0.0348 ± 0.0049 | peptide microarray binding signal [3, 13]: 0.00176 ± 7.5e-05 | peptide microarray binding signal [3, 14]: 0.00103 ± 2.1e-05 | peptide microarray binding signal [4, 13]: 0.00326 ± 7.1e-05 | peptide microarray binding signal [4, 14]: 0.00265 ± 0.00014

B6: H3 11-23 T G G K A P Rme Kac Q L A T K (peptide)
chain: TGGKAPRKQLATK
peptide microarray binding signal ([1]; peptide modifications: H3R17me1 H3K18ac, binder concentration: 50 nM): 0.00715 ± 0.00026 | peptide microarray binding signal ([1]; peptide modifications: H3R17me1 H3K18ac, binder concentration: 500 nM): 0.0141 ± 0.00063 | peptide microarray binding signal ([2]; peptide modifications: H3R17me1 H3K18ac, binder concentration: 10 nM): 0.00931 ± 0.0014 | peptide microarray binding signal ([2]; peptide modifications: H3R17me1 H3K18ac, binder concentration: 100 nM): 0.0197 ± 0.0049 | peptide microarray binding signal [3, 15]: 0.00513 ± 0.00068 | peptide microarray binding signal [3, 16]: 0.0149 ± 0.004 | peptide microarray binding signal [4, 15]: 0.001208 ± 9.1e-06 | peptide microarray binding signal [4, 16]: 0.00121 ± 3.2e-05

B7: H3 11-23 T G G K A P Rme Kme Q L A T K (peptide)
chain: TGGKAPRKQLATK
peptide microarray binding signal ([1]; peptide modifications: H3R17me1 H3K18me1, binder concentration: 50 nM): 0.009 ± 0.00036 | peptide microarray binding signal ([1]; peptide modifications: H3R17me1 H3K18me1, binder concentration: 500 nM): 0.018 ± 0.0028 | peptide microarray binding signal ([2]; peptide modifications: H3R17me1 H3K18me1, binder concentration: 10 nM): 0.0114 ± 0.001 | peptide microarray binding signal ([2]; peptide modifications: H3R17me1 H3K18me1, binder concentration: 100 nM): 0.0208 ± 0.0062 | peptide microarray binding signal [3, 17]: 0.00808 ± 0.0017 | peptide microarray binding signal [3, 18]: 0.00622 ± 0.0014 | peptide microarray binding signal [4, 17]: 0.0021 ± 0.00037 | peptide microarray binding signal [4, 18]: 0.00161 ± 4.1e-05

B8: H3 11-23 T G G K A P Rme Kme2 Q L A T K (peptide)
chain: TGGKAPRKQLATK
peptide microarray binding signal ([1]; peptide modifications: H3R17me1 H3K18me2, binder concentration: 50 nM): 0.00837 ± 0.00068 | peptide microarray binding signal ([1]; peptide modifications: H3R17me1 H3K18me2, binder concentration: 500 nM): 0.0122 ± 0.0013 | peptide microarray binding signal ([2]; peptide modifications: H3R17me1 H3K18me2, binder concentration: 10 nM): 0.0167 ± 0.002 | peptide microarray binding signal ([2]; peptide modifications: H3R17me1 H3K18me2, binder concentration: 100 nM): 0.0345 ± 0.0088 | peptide microarray binding signal [3, 19]: 0.0126 ± 0.0083 | peptide microarray binding signal [3, 20]: 0.0135 ± 0.01 | peptide microarray binding signal [4, 19]: 0.00181 ± 0.00018 | peptide microarray binding signal [4, 20]: 0.001557 ± 1.5e-05

B9: H3 11-23 T G G K A P Rme Kme3 Q L A T K (peptide)
chain: TGGKAPRKQLATK
peptide microarray binding signal ([1]; peptide modifications: H3R17me1 H3K18me3, binder concentration: 50 nM): 0.0105 ± 0.00069 | peptide microarray binding signal ([1]; peptide modifications: H3R17me1 H3K18me3, binder concentration: 500 nM): 0.0187 ± 0.002 | peptide microarray binding signal ([2]; peptide modifications: H3R17me1 H3K18me3, binder concentration: 10 nM): 0.00901 ± 0.00033 | peptide microarray binding signal ([2]; peptide modifications: H3R17me1 H3K18me3, binder concentration: 100 nM): 0.014 ± 0.0016 | peptide microarray binding signal [3, 21]: 0.468 ± 0.19 | peptide microarray binding signal [3, 22]: 0.29 ± 0.07 | peptide microarray binding signal [4, 21]: 0.0548 ± 0.023 | peptide microarray binding signal [4, 22]: 0.0168 ± 0.0037

B10: H3 11-23 T G G K A P Rme2a Kac Q L A T K (peptide)
chain: TGGKAPRKQLATK
peptide microarray binding signal ([1]; peptide modifications: H3R17me2a H3K18ac, binder concentration: 50 nM): 0.00671 ± 0.00026 | peptide microarray binding signal ([1]; peptide modifications: H3R17me2a H3K18ac, binder concentration: 500 nM): 0.0144 ± 0.001 | peptide microarray binding signal ([2]; peptide modifications: H3R17me2a H3K18ac, binder concentration: 10 nM): 0.00967 ± 0.00055 | peptide microarray binding signal ([2]; peptide modifications: H3R17me2a H3K18ac, binder concentration: 100 nM): 0.0188 ± 0.0034 | peptide microarray binding signal [3, 23]: 0.00549 ± 0.00049 | peptide microarray binding signal [3, 24]: 0.0302 ± 0.033 | peptide microarray binding signal [4, 23]: 0.00273 ± 0.00027 | peptide microarray binding signal [4, 24]: 0.00427 ± 0.0013
